From the supplement of paper PMC9694430

Assays:
Assay in all cases: thermal shift delta Tm vs DMSO control; higher = stronger stabilization (binding)
Settings in all cases: 12.5 µM; protein concentration 2 µM
LOC_OS01G01410-cb001 = test system: LOC_OS01G01410-cb001
Procedure, shortened: (§1)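 Compounds dissolved in DMSO were added to purified rice kinase domain constructs, which had been expressed in E. coli, for differential scanning fluorimetry. Each well held 19.5 μl of 2 μM kinase in 100 mM potassium phosphate pH 7.5, 150 mM NaCl, 10% glycerol and 5 × SYPRO Orange. Fluorescence was followed from 25°C to 95°C at a rate of 0.05°C/s. Shifts in Boltzmann-fitted melting temperature are triplicate means relative to DMSO-only protein.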

LOC_OS01G02750-cb003 = test system: LOC_OS01G02750-cb003
Procedure, shortened: as §1

LOC_OS01G10900-cb004 = test system: LOC_OS01G10900-cb004
Procedure, shortened: as §1

LOC_OS01G13800-cb001 = test system: LOC_OS01G13800-cb001
Procedure, shortened: as §1

LOC_OS01G14860-cb001 = test system: LOC_OS01G14860-cb001
Procedure, shortened: as §1

LOC_OS01G21960-cb002 = test system: LOC_OS01G21960-cb002
Procedure, shortened: as §1

LOC_OS01G39600-cb002 = test system: LOC_OS01G39600-cb002
Procedure, shortened: as §1

LOC_OS01G48390-cb002 = test system: LOC_OS01G48390-cb002
Procedure, shortened: as §1

LOC_OS01G51400-cb002 = test system: LOC_OS01G51400-cb002
Procedure, shortened: as §1

LOC_OS01G52050-cb004 = test system: T1, LOC_OS01G52050-cb004
T1 sequence (whole entry): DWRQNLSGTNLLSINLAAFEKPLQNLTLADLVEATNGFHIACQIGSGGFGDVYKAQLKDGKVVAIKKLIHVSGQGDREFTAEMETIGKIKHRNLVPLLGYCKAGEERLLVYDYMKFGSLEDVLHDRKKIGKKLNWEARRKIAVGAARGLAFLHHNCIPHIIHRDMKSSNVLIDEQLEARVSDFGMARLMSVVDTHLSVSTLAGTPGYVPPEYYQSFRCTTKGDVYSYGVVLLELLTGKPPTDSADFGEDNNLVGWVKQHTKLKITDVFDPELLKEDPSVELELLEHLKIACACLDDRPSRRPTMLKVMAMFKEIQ
Procedure, shortened: as §1

Row | SMILES | thermal shift delta Tm (LOC_OS01G01410-cb001) [°C] | thermal shift delta Tm (LOC_OS01G02750-cb003) [°C] | thermal shift delta Tm (LOC_OS01G10900-cb004) [°C] | thermal shift delta Tm (LOC_OS01G13800-cb001) [°C] | thermal shift delta Tm (LOC_OS01G14860-cb001) [°C] | thermal shift delta Tm (LOC_OS01G21960-cb002) [°C] | thermal shift delta Tm (LOC_OS01G39600-cb002) [°C] | thermal shift delta Tm (LOC_OS01G48390-cb002) [°C] | thermal shift delta Tm (LOC_OS01G51400-cb002) [°C] | thermal shift delta Tm (LOC_OS01G52050-cb004) [°C]
1 | Cc1[nH]nc2ccc(-c3cncc(OC[C@@H](N)Cc4ccccc4)c3)cc12 | 0.54 | 2.26 | 0.37 | 0.21 | 4.96 | 3.58 | -0.73 | 1.02 | 0.06 | 2.3
2 | O=C(NCCCNc1nc(Nc2cccc(NC(=O)N3CCCC3)c2)ncc1I)c1cccs1 | 4.61 | 2.64 | 1.85 | -0.09 | 5.77 | 3.44 | 8.52 | 2.91 | 1.38 | 10.7
3 | CC(C)CC(NC(=O)C(Cc1ccccc1)NC(=O)C(CCC(N)=O)NC(=O)C(Cc1ccc(O)cc1)NC(=O)C(C)NC(=O)CNC(=O)C(CCCCN)NC(=O)C(Cc1c[nH]c2ccccc12)NC(=O)C(NC(=O)C(Cc1c[nH]c2ccccc12)NC(=O)C(CCCCN)NC(=O)CNC(=O)C(CC(N)=O)NC(=O)C(CCC(=O)O)NC(=O)C(Cc1c[nH]c2ccccc12)NC(=O)C(NC(=O)C(Cc1c[nH]c2ccccc12)NC(=O)C(CO)NC(=O)CNC(=O)C1CCCN1C(=O)C(Cc1c[nH]c2ccccc12)NC(=O)C(CCC(N)=O)NC(=O)C(Cc1ccccc1)NC(=O)CNC(=O)C(N)Cc1c[nH]cn1)C(C)O)C(C)O)C(=O)NC(CCCCN)C(=O)NCC(=O)NCC(=O)NCC(=O)NCC(=O)NC(CO)C(=O)NC(CCCNC(=N)N)C(=O)NC(CCCNC(=N)N)C(=O)NC(CCCNC(=N)N)C(=O)NC(CCCNC(=N)N)C(=O)NC(CCCNC(=N)N)C(=O)NC(CCCNC(=N)N)C(=O)NC(CCCNC(=N)N)C(=O)NC(CCCNC(=N)N)C(=O)NC(CCCNC(=N)N)C(=O)O (stereo not given) | 0.36 | -0.66 | 1.09 | 1.22 | 0.08 | 1.26 | 2 | 1.2 | -0.25 | 1.43
4 | Cc1ccc(NC(=O)c2cccc(N(C)C)c2)cc1NC(=O)c1ccc(O)cc1 | 0.45 | 0.15 | 0.12 | 0.36 | 0.44 | 0.92 | -0.01 | 0.9 | 0.37 | 0.36
5 | Cc1cc(C)c(/C=C2\C(=O)Nc3ccccc32)[nH]1 [Semaxanib (SU5416)] | 2.4 | 1.81 | 0.7 | -0.49 | 0.24 | 1.45 | 0.58 | 1.2 | 0.58 | 1.59
6 | NCC(=O)Nc1ccc(-n2nc(C(F)(F)F)cc2-c2ccc3c(ccc4ccccc43)c2)cc1 | 1.11 | 6.14 | 0.31 | -0.76 | -0.8 | 0.55 | 2.28 | 0.79 | -0.21 | 2.4
7 | C[C@@H](Oc1ccc2[nH]nc(/C=C/c3cnn(CCO)c3)c2c1)c1c(Cl)cncc1Cl | 5.27 | 7.14 | 7 | -0.36 | 5.34 | 3.51 | 9.68 | 4.56 | 0.89 | 11.2
8 | CC(C)(O)CNc1ncc(-c2ccnc(Nc3ccnc(Cl)c3)n2)c(CC2CC2)n1 | 0.77 | 0.82 | 4.56 | -0.19 | 2.06 | 0.91 | -0.42 | 0.33 | 0.19 | 0.5
9 | C[C@@H](NC(=O)c1ncnc(N)c1Cl)c1ncc(C(=O)Nc2cc(C(F)(F)F)c(Cl)cn2)s1 | 1.26 | 1.15 | 2.82 | -0.27 | 0.84 | 0.73 | -1.6 | 2.52 | 0.56 | 0.43
10 | CC(C)c1c2cc(-c3ccnc(NC4CCC(NC5CCOCC5)CC4)n3)ccc2nn1C (stereo not given) | 1.15 | 4.38 | 1.83 | -0.3 | 7.15 | 2.64 | 1.1 | 2.74 | 0.39 | 2.13
11 | CN(C)CCOc1ccc(-c2nc(-c3ccncc3)c(-c3ccc4c(c3)CC/C4=N\O)[nH]2)cc1 | 1.77 | 0.07 | 3.19 | 0.05 | 0.42 | -0.07 | 0.16 | 1.16 | 0.46 | 0.22
12 | c1cc(-c2cnn3cc(-c4ccc(OCCN5CCCCC5)cc4)cnc23)ccn1 [Dorsomorphin 2HCl] | 4.71 | 10.2 | 8.66 | 0.11 | 2.59 | 3 | 7.6 | 5.88 | 0.21 | 6.74
13 | Cc1c[nH]c(/C=C2\C(=O)Nc3ccccc32)c1CCC(=O)O | 1.48 | 0.9 | 0.02 | 0 | 1.61 | 0.56 | 4.55 | 1.99 | 0.25 | 1.77
14 | CCn1c(N)c(C(=O)NC)c(=O)c2ccc(C#CC(C)(O)COC)nc21 (stereo not given) | 0.45 | 0.44 | -0.01 | -0.17 | 0.21 | 0.3 | -1.69 | 0.18 | 0.37 | 0.36
15 | C=CC(=O)Nc1cccc(Nc2nc(Nc3ccc(N4CCN(C(C)=O)CC4)cc3OC)ncc2C(F)(F)F)c1 [Rociletinib (CO-1686, AVL-301)] | 1.11 | -0.18 | -0.01 | -0.38 | 0.68 | 0.5 | -0.84 | 1.8 | 0.49 | 0.58
16 | Cc1ccc(-n2nc(C(C)(C)C)cc2NC(=O)Nc2ccc(OCCN3CCOCC3)c3ccccc23)cc1 [Doramapimod (BIRB 796)] | 0.6 | 0.28 | 0.4 | 0.47 | 1.26 | 0.35 | 0.04 | 0.73 | 0.2 | 1.1
17 | Cc1c(Cn2c(C)nc3c(C(=O)O)cc(N4CCOCC4)cc32)cccc1C(F)(F)F | 0.42 | 2.18 | 0.15 | -0.48 | -0.01 | 0.56 | 0.55 | 5.45 | 0.63 | -0.39
18 | CN1CCN(Cc2ccc(-c3cnc4[nH]cc(-c5ccc6[nH]ccc6c5)c4c3)cc2)CC1 | 3.79 | 5.34 | 4.45 | -0.19 | 4.87 | 4.44 | 9 | 3.1 | 0.11 | 9.93
19 | Cc1cnc(Nc2ccc(N3CCN(C)CC3)cc2)nc1Nc1cccc(S(=O)(=O)NC(C)(C)C)c1 | 1.26 | 0.29 | 0.71 | 0.25 | 1.34 | 2.76 | 6.04 | 1.61 | 0.64 | 3.19
20 | OCCn1cc(-c2cnc3nnn(Cc4ccc5ncccc5c4)c3n2)cn1 | 0.52 | 0.79 | -0.12 | -0.25 | 0.12 | 0.14 | 0.11 | 0.2 | 0.09 | 0.09
